# PubChem BioAssay AID463173 (ICCB-Longwood Screening Facility, Harvard Medical School, 2010)
# In all, about 52,000 compounds went through this assay and about 4,300 (8.3%) were called active. Cut-off read from the data, not from the text of the source: active = survival mostly below about 52% (no sharp cut-off); inactive = mostly above about 56%. The sample as a whole holds a higher share of actives than the screen did.
# System: DeltatarO mutant
# Experiment: S. aureus survival, RN4220 and DeltatarO strains – OD600, teichoic acid synthesis inhibitors, primary screen (AID 463173)
# Settings: S. aureus RN4220 wild type/DeltatarO growth, OD600, 18 h, hits give low values, screened at 18.75 µg/mL (by protocol)
row,SMILES,survival
1,Cc1ccc(NC(=O)COc2ccc(-c3nn(C)c(=O)c4ccccc34)cc2)c(C)c1,73% (inactive)
2,O=C1C(c2ccc(C(F)(F)F)cc2)=C(Nc2ccc(Cl)cc2)c2ccccc21,63% (inactive)
3,Cc1ccc(CNC(=O)c2sc3nc4n(c(=O)c3c2C)CCCCC4)cc1,53% (active)
4,COC(=O)Nc1ccc(S(=O)(=O)N2CCCCC2)cc1,107% (inactive)
5,O=c1c2ccccc2nc(-c2ccccc2)n1CCCn1ccnc1,107% (inactive)
6,CCc1ccccc1NC(=O)C1CCN(S(=O)(=O)c2ccccc2)CC1,56% (inactive)
7,O=C(C1CCCN(S(=O)(=O)c2cccc3nsnc23)C1)N1CCN(c2ccccc2Cl)CC1 (configuration not stated),107% (inactive)
8,Cc1[nH]c2ccc(-c3nnc(SCC(=O)N4CCc5ccccc54)o3)cc2c1C,84% (inactive)
9,Cc1ccc(CN(C(=O)COc2ccc(C)c(C)c2)C2CCS(=O)(=O)C2)o1 (configuration not stated),92% (inactive)
10,CCCCN1C(=O)c2[nH]nc(-c3ccccc3O)c2C1c1cccc(OCc2ccccc2)c1 (configuration not stated),18% (active)
11,Cc1ccc(C)c(Cn2nnc(C(=O)NCc3ccc(Cl)cc3Cl)c2N)c1,62% (inactive)
12,COC(=O)c1c(C)sc(-c2c(-c3cccc(OC)c3)[nH]c3c2c(=O)[nH]c(=O)n3C)c1O,43% (active)
13,O=c1c2cn[nH]c2nc(SCc2cccc(Br)c2)n1-c1ccc(Cl)cc1,122% (inactive)
14,COc1ccc(N2CCN(C(=O)C(CC(C)C)NS(=O)(=O)c3ccc4nc(C)sc4c3)CC2)cc1 (configuration not stated),77% (inactive)
15,Cc1ccc(C)c(NC(=O)c2cc(S(=O)(=O)NCc3ccccc3)ccc2F)c1,71% (inactive)
16,Cc1ccc(C)c(Nc2cc(C(=O)NC3CCCC3)c3ccccc3n2)c1,87% (inactive)
17,COc1cc(NC(=O)CCn2cnc3ccccc3c2=O)cc(OC)c1,122% (inactive)
18,CC(Sc1nc(-c2ccccc2)cc(C(F)(F)F)n1)C(=O)NN1CCCCC1 (configuration not stated),72% (inactive)
19,CC1CCC(C(=O)NC(C(=O)OCC(=O)c2ccccc2)C(C)C)CC1 (configuration not stated),75% (inactive)

row,SMILES,survival
1,CC1CCCN(S(=O)(=O)c2ccc(NC(=O)c3nc(SC(C)C)ncc3Cl)cc2)C1 (configuration not stated),44% (active)
2,COc1ccc(CNC(=O)C(CC(C)C)N2Cc3ccccc3C2=O)cc1 (configuration not stated),126% (inactive)
3,Cc1ccnc(NS(=O)(=O)c2ccc(NC(=O)c3cc(=O)c4ccc(C)c(C)c4o3)cc2)n1,78% (inactive)
4,O=C(c1ccc2c(c1)N(Cc1ccccc1)C(=O)c1ccccc1S2(=O)=O)N1CCCCCC1,70% (inactive)
5,COc1ccc(CNc2ccc(-c3ccc(OC)cc3)nn2)cc1,80% (inactive)
6,Cc1ccc(-n2c(SCC(=O)Nc3ccc4c(c3)OCO4)nc3c([nH]c4ccccc43)c2=O)cc1,128% (inactive)
7,COc1cc(OC)cc(-c2nc(-c3ccc4c(c3)[nH]c(=O)n4C)no2)c1,94% (inactive)
8,CCCOc1ccc(CNC(=O)c2oc3ccc4c(c3c2C)C(=O)CC(C)(CC)O4)cc1 (configuration not stated),68% (inactive)
9,CCOC(=O)c1ccc(NC(=O)c2csnn2)cc1,104% (inactive)
10,O=c1oc2c3c(ccc2c2ccccc12)OCN(Cc1ccccc1Cl)C3,68% (inactive)
11,COc1ccc(C2=C(Nc3ccc(C)c(C)c3)c3ccccc3C2=O)cc1,93% (inactive)
12,O=C(NCc1ccccc1)c1ccc2c(c1)sc1nc(-c3ccc(F)cc3)cn12,101% (inactive)
13,COc1cccc(C2CC(=O)Nc3c2c(=O)n(C)c2nc4ccccc4n32)c1 (configuration not stated),67% (inactive)
14,CCCCOc1cccc(C(=O)Nc2cccc(-c3nc4ncccc4o3)c2C)c1,47% (inactive)
15,CC(C)OCCCNC(=O)c1c2c(nc3ccccc13)C(=O)N(C1CCCCC1)C2,25% (active)
16,Cc1c(C(=O)Nc2ccc(Br)cc2F)oc2ccc(S(=O)(=O)N3CCC4(CC3)OCCO4)cc12,81% (inactive)
17,Cc1cc(C)n(-c2nc3ccccc3nc2N2CCN(c3cccc(C(F)(F)F)c3)CC2)n1,91% (inactive)
18,Cc1ccc(N2CC(NC(=O)c3ccc(S(=O)(=O)N4CCCC4)cc3)CC2=O)cc1C (configuration not stated),83% (inactive)
19,COc1ccc(NC(=O)CN(c2cc(C)cc(C)c2)S(=O)(=O)c2c(C)noc2C)cc1Cl,91% (inactive)

row,SMILES,survival
1,CCOc1ccc2nc(NCCNC(=O)Nc3cccc(Cl)c3)c(C#N)cc2c1,82% (inactive)
2,O=C(Nc1nc2n(n1)C(c1ccc(F)cc1)C=C(c1ccccc1)N2)c1ccco1 (configuration not stated),41% (active)
3,COc1ccc(N(CC(=O)NCCc2ccc(C)cc2)S(=O)(=O)c2c(C)nn(C)c2C)cc1,71% (inactive)
4,CC1CCN(C(=O)Cn2cc(SCC(=O)Nc3ccccc3)c3ccccc32)CC1,67% (inactive)
5,COc1ccccc1N1CCN(C(=O)c2cc3c(=O)n(C)c4ccccc4c3s2)CC1,73% (inactive)
6,COC(=O)c1c(SC)nc2ccccc2c1OCc1ccc(C)cc1C,46% (active)
7,COc1cc2c(cc1OC)C(c1ccc(F)cc1)N(c1ccc(F)cc1)C(=O)C2 (configuration not stated),105% (inactive)
8,Cc1ccc(Sc2ccc(N3CCC(C(=O)Nc4ccc(Cl)cc4)CC3)nn2)cc1,72% (inactive)
9,CCOc1ccc(NC(=O)CC2C(=O)N(c3ccc(F)cc3)C(=O)N2Cc2ccc(OC)c(OC)c2)cc1 (configuration not stated),90% (inactive)
10,Cc1ccc(Nc2cc(C)c(C#N)c3nc4ccccc4n23)cc1Cl,83% (inactive)
11,CCC1CN(C(=O)N2CCC(C(=O)NCCCc3ccccc3)CC2)c2ccccc2O1 (configuration not stated),69% (inactive)
12,Cc1cc(C)c(C#N)c(SCc2cccnc2)n1,53% (inactive)
13,COC(=O)c1ccc(Cn2nnc3sc4c(c3c2=O)CCCC4)cc1,74% (inactive)
14,Cc1ccc(Nc2nc(Nc3ccc(C)c(C)c3)nc(N3CCOCC3)n2)cc1C,34% (active)
15,Cc1cccc(N2CCN(C(=O)c3cc(S(=O)(=O)N4CCC(C)CC4)cn3C)CC2)c1C,58% (inactive)
16,COc1cccc(C(=O)NCC(c2ccc(N(C)C)cc2)N2CCCC2)c1OC (configuration not stated),94% (inactive)
17,CN(C(=S)SCC1=CCS(=O)(=O)C1)C1CCS(=O)(=O)C1 (configuration not stated),94% (inactive)
18,O=C(Cc1ccccc1)NC1CCS(=O)(=O)C1 (configuration not stated),97% (inactive)
19,CCOC(=O)c1c(NC(=O)c2ccc(OC)cc2)sc2c1CCCCC2,2% (active)
